Experiment [1] in a line: inhibitors of TNFa-induced NFkB p65 translocation, primary screen, imaging, HUVEC, MLSMR starter and 10KST1 sets (AID 438;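 active = inhibition above 20% together with a positive visual image hit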;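 note: compound added about 3h40 before a 20 min TNFalpha stimulation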;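 for inhibition: signal is the nuclear over cytoplasmic p65 intensity ratio per well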). The note with it: HUVEC TNFa-induced p65 nuclear translocation; cell count: measured here: nuclei count (cytotoxicity indicator), at 2.08 µM; inhibition: at 2 µM, stronger effect = higher value, 0% TNFa-plus-vehicle, 100% no-TNFa wells.
Experiment [2] in a line: inhibitors of mutant huntingtin aggregation, primary screen, imaging, exon1htt(103Q)mCFP cells, high-content imaging (AID 483;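 active = visual image review flags a hit and inhibition of aggregation exceeds 20%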;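 note: compound exposure lasted 3 days before fixation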;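 for nuclei count: percent of the per-plate median nuclei count of sample wells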). The note with it: exon1htt(103Q)mCFP cell line, aggregate imaging, at 2 µM; inhibition of aggregation: stronger effect = higher value; nuclei count: measured here: cell count, toxicity.
The nature of experiment [3]: inhibitors of E-selectin induction by TNFa, primary screen, imaging, HUVEC, immunofluorescence, MLSMR starter and 10KST1 sets (AID 487;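 active = visually confirmed hit in the image check and inhibition above 20%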;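 for inhibition: signal is fraction of cell area covered by stained E-selectin grains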;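 for nuclei count: 100% = median nuclei count of all wells on the same plate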). The settings on record: HUVEC TNFalpha-induced E-selectin immunofluorescence imaging, at 2 µM; inhibition: stronger effect = higher value; nuclei count: measured here: cell number, toxicity.
Experiment [4] concerns the target Voltage-gated potassium channel subunit beta-2 (Rattus norvegicus) (UniProt P62483). As to the kind of experiment: KvBeta enzyme negative modulators, primary screen, biochemical, NADPH fluorescence (AID 622;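 active = fluorescence slope higher than the sample average by over 3 SD, cut at about -0.22 in these data, passing the limit was not always enough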;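 note: slope of raw intensity against log time taken from 70 to 1610 s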). The settings on record: recombinant KvBeta, 4-cyanobenzaldehyde reduction, at 10 µM, stronger effect = higher value.
The target is the same in experiment [5]. As to the kind of experiment: KvBeta positive modulators, primary screen, biochemical, NADPH fluorescence (AID 623;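 active = NADPH fluorescence slope more negative than the mean of all samples by about 3 SD, 99.7% confidence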;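 note: fluorescence intensity change per second fitted from 20 to 320 s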). The note with it: Recombinant KvBeta, NADPH fluorescence decrease slope, 10 min; at 10 µM; stronger effect = lower value.
Experiment [6] addresses Alpha-2C adrenergic receptor (Homo sapiens) (UniProt P18825). The experiment in a line: modulators of alpha2C/GIRK thallium flux, primary screen, cell-based, HEK293 alpha2C/GIRK1/2 (AID 624).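 Note: slope of fluorescence ratio to pre-addition baseline per second over 15 to 24 s.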 The settings on record: thallium flux BTC fluorescence, at 10 µM, actives lie on both sides.
Experiment [7] is described as follows: inhibitors of Sendai virus-induced IRF3 signaling, primary screen, TLR/RLR signaling modifier project, cell-based, Sendai virus stimulus, luciferase, 10K MLSCN set (AID 602276;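 active = inhibition at or above 50% at 10 µM; inactive = inhibition below 50%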;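 note: firefly luciferase from ISG56 promoter only with Renilla not read in this screen; 0% = Sendai virus plus DMSO and 100% = medium plus DMSO without virus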). The note with it: HEK293 RL24 IRF3 luciferase reporter, at 10 µM, stronger effect = higher value. For orientation: A reporter such as luciferase makes a cellular process visible.
Experiment [8] in a line: inhibitors of poly I:C-induced TLR3 signaling, primary screen, cell-based, poly I:C stimulus, luciferase, 10K MLSCN set (AID 602277;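 active = inhibition of the reporter signal at or above 50%; inactive = inhibition below 50%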). The settings on record: HEK293-TLR3 RL24 IRF3 luciferase reporter, at 10 µM, stronger effect = higher value.

Here are results for 14 compounds from PubChem BioAssay.

Each structure is given as a SMILES string. The source made the active and inactive calls.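 Rule for the calls, unless noted: active = fluorescence slope after compound addition differing from the mean of all screened samples at 99.7% confidence, in either direction; inactive = the rest.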

Sequence of Voltage-gated potassium channel subunit beta-2 (Rattus norvegicus) (P62483 whole entry, looked up): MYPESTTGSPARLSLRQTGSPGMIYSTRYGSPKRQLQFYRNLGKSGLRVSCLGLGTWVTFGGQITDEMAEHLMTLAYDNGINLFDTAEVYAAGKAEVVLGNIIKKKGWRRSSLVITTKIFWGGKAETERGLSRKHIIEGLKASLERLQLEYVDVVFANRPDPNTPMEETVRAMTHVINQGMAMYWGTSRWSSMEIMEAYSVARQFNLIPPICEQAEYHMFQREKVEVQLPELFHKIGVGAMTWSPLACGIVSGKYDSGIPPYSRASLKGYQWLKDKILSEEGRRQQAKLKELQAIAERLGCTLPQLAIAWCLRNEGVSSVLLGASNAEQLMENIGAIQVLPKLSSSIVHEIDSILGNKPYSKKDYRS
Sequence of Alpha-2C adrenergic receptor (Homo sapiens) (P18825 whole entry, looked up): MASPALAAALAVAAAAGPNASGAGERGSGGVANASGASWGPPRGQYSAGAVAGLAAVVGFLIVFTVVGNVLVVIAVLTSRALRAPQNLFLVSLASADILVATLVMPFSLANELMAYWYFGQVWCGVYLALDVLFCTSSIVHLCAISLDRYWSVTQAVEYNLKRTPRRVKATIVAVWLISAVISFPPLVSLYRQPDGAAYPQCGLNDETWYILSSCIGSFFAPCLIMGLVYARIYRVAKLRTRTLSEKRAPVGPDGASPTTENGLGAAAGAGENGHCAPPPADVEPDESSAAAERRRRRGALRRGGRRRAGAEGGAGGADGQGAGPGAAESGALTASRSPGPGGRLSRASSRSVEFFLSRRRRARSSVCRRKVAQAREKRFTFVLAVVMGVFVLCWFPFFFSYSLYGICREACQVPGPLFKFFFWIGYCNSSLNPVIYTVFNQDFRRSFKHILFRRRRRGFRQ

The term inhibition denotes the drop in the measured response relative to a control, in per cent. For the compound `CCOC(=O)c1c(C)[nH]c(C)c1C(=O)COc1ccc(NC(=O)c2ccco2)cc1`, the cell count in experiment [1] was 426. Besides, the inhibition in experiment [1] is -10.7% (inactive); in experiment [3], -423% (inactive); in experiment [7] it was 14.6% (inactive); in experiment [8], 20.5% (inactive). For the same compound, the inhibition of aggregation in experiment [2] was 8.3% (inactive). Besides, the nuclei count was 102% in experiment [2] and 144% in experiment [3]. Further, the fluorescence slope in experiment [4] is -0.646 (inactive). Moreover, in experiment [5], the NADPH fluorescence slope was 1.7e-05 (inactive). Also, the slope in experiment [6] is 0.00505 (inactive).

With `COc1ccccc1Cn1nnc2c(=O)[nH]c(C3CCN(C(=O)c4ccccc4Cl)CC3)nc21`, the cell count in experiment [1] was determined as 324. Besides, the inhibition in experiment [1] was 3.2% (inactive); in experiment [3], -5.4% (inactive); in experiment [7] it was 18.5% (inactive); in experiment [8], 40.2% (inactive). The inhibition of aggregation in experiment [2] is 1.4% (inactive). In addition, the nuclei count in experiment [2] is 109%; in experiment [3], 98%. The fluorescence slope in experiment [4] was -0.624 (inactive). Moreover, the NADPH fluorescence slope in experiment [5] is -1.1e-05 (inactive). In experiment [6], the slope was 0.00545 (inactive).

`CCOCCCn1c(=S)[nH]c2cc3c(cc2c1=O)OCO3`: the cell count in experiment [1] was found to be 453. For the same compound, the inhibition in experiment [1] was 3% (inactive); in experiment [3] it was -12.7% (inactive); in experiment [7], -16.3% (inactive); in experiment [8], -2.74% (inactive). Besides, the inhibition of aggregation in experiment [2] was -8.1% (inactive). Also, the nuclei count in experiment [2] was 92%; in experiment [3], 103%. In addition, in experiment [4], the fluorescence slope was -0.489 (inactive). Besides, the NADPH fluorescence slope in experiment [5] was -5.9e-05 (inactive). Further, the slope in experiment [6] is 0.00895 (inactive).

For the compound `COc1ccc(OC)c(NC(=O)CS(=O)(=O)Cc2nc(-c3ccccc3C)oc2C)c1`, the cell count in experiment [1] was found to be 676. Also, the inhibition was 1.1% (inactive) in experiment [1], -17.6% (inactive) in experiment [3], 7.59% (inactive) in experiment [7] and 31.4% (inactive) in experiment [8]. Further, the inhibition of aggregation in experiment [2] is -17.4% (inactive). For the same compound, the nuclei count in experiment [2] came to 97.7%; in experiment [3], 110%. The fluorescence slope in experiment [4] is -0.587 (inactive). Moreover, the NADPH fluorescence slope in experiment [5] was -1.4e-06 (inactive). Also, in experiment [6], the slope is 0.00717 (inactive).

For the compound `CCCc1cc(=O)[nH]c(/N=C(\N)Nc2ccccc2)n1`, in experiment [1], the cell count is 826. Moreover, the inhibition in experiment [1] is 3.6% (inactive); in experiment [3] it was -95.3% (inactive); in experiment [7] it was 12.3% (inactive); in experiment [8], 16.6% (inactive). Also, the inhibition of aggregation in experiment [2] is -12.7% (inactive). The nuclei count was 94.3% in experiment [2] and 138% in experiment [3]. Also, the fluorescence slope in experiment [4] was -0.431 (inactive). Besides, the NADPH fluorescence slope in experiment [5] is -2.5e-05 (inactive). The slope in experiment [6] is 0.0048 (inactive).

Turning to `COC(=O)Cn1c(=O)c2c(nc3n2CC(C)CN3c2ccc(C)c(C)c2)n(C)c1=O` (centres undefined), in experiment [1], the cell count is 561. In addition, the inhibition in experiment [1] was -11% (inactive); in experiment [3], -19.2% (inactive); in experiment [7] it was 13.3% (inactive); in experiment [8], 36% (inactive). Moreover, in experiment [2], the inhibition of aggregation was -7.5% (inactive). Moreover, the nuclei count is 110% in experiment [2] and 118% in experiment [3]. In addition, the fluorescence slope in experiment [4] is -0.535 (inactive). Further, the NADPH fluorescence slope in experiment [5] is -4.3e-05 (inactive). Besides, the slope in experiment [6] was 0.00607 (inactive).

Regarding `CCc1nn2c(=O)cc(CSc3nc4sc5c(c4c(=O)n3C)CCCC5)nc2s1`, in experiment [1], the cell count came out at 536. In addition, the inhibition in experiment [1] is -14.1% (inactive); in experiment [3], 38% (inactive); in experiment [7], -3.07% (inactive); in experiment [8] it was -3.25% (inactive). The inhibition of aggregation in experiment [2] is -13.9% (inactive). Moreover, the results for the nuclei count in experiment [2] and in experiment [3] were 118% and 65.2%, respectively. Further, in experiment [4], the fluorescence slope is -0.598 (inactive). In addition, the NADPH fluorescence slope in experiment [5] is 4.1e-05 (inactive). The slope in experiment [6] is 0.00602 (inactive).

With `CCCC(=O)Nc1ccc2oc(-c3cccnc3)nc2c1`, in experiment [1], the cell count turned out to be 330. Besides, the inhibition is -1.1% (inactive) in experiment [1], -1.9% (inactive) in experiment [3], -23.4% (inactive) in experiment [7] and -96.1% (inactive) in experiment [8]. In addition, the inhibition of aggregation in experiment [2] was 18.2% (inactive). Moreover, the nuclei count in experiment [2] was 82.7%; in experiment [3], 62.2%. Besides, the fluorescence slope in experiment [4] is -0.332 (inactive). Besides, in experiment [5], the NADPH fluorescence slope was -1.1e-05 (inactive). Besides, the slope in experiment [6] is 0.00331 (inactive).

As for `O=C(NCc1ccco1)c1ccc2c(=O)n(CC3CCCO3)c(=S)[nH]c2c1` (centres undefined), in experiment [1], the cell count was found to be 318. Moreover, the inhibition is -2.6% (inactive) in experiment [1], -7.4% (inactive) in experiment [3], 9.53% (inactive) in experiment [7] and 15.2% (inactive) in experiment [8]. For the same compound, the inhibition of aggregation in experiment [2] was -6.3% (inactive). In addition, the nuclei count in experiment [2] came out at 120%; in experiment [3] it was 101%. Moreover, the fluorescence slope in experiment [4] is -0.501 (inactive). Also, the NADPH fluorescence slope in experiment [5] was -2.2e-05 (inactive). Moreover, in experiment [6], the slope was 0.00599 (inactive).

For `COc1cc(CN(C)CC(=O)c2[nH]c(C)c(C(C)=O)c2C)ccc1OC(F)F`, the cell count in experiment [1] was 443. Also, the inhibition in experiment [1] was 1.6% (inactive); in experiment [3], -86.8% (inactive); in experiment [7] it was -17.1% (inactive); in experiment [8] it was -82.6% (inactive). In addition, in experiment [2], the inhibition of aggregation is -11% (inactive). The nuclei count in experiment [2] came to 95.9%; in experiment [3], 129%. In experiment [4], the fluorescence slope is -0.616 (inactive). The NADPH fluorescence slope in experiment [5] is -2.3e-05 (inactive). Also, the slope in experiment [6] is 0.00408 (inactive).

With `CC1(C)CC(=O)C(C=Nc2ccc3c(c2)OCO3)=C(O)C1`, the cell count in experiment [1] was found to be 329. The inhibition was 1% (inactive) in experiment [1], -252% (inactive) in experiment [3], -6.77% (inactive) in experiment [7] and -5.98% (inactive) in experiment [8]. In experiment [2], the inhibition of aggregation was 12.6% (inactive). In addition, the nuclei count in experiment [2] was 104%; in experiment [3], 86.4%. Moreover, the fluorescence slope in experiment [4] is -0.435 (inactive). In addition, the NADPH fluorescence slope in experiment [5] is -6.8e-05 (inactive). Moreover, the slope in experiment [6] was 0.00387 (inactive).

`N#CC1=C(N)Oc2cc(O)ccc2C1C1CCCCC1` (centres undefined): in experiment [1], the cell count was found to be 527. Further, the inhibition in experiment [1] was 0.6% (inactive); in experiment [3], -33.8% (inactive); in experiment [7], 14.1% (inactive); in experiment [8], 25.6% (inactive). The inhibition of aggregation in experiment [2] was 18.3% (inactive). Besides, the nuclei count is 103% in experiment [2] and 85.8% in experiment [3]. Besides, the fluorescence slope in experiment [4] was -0.443 (inactive). The NADPH fluorescence slope in experiment [5] is 1.3e-05 (inactive). Moreover, the slope in experiment [6] was 0.00336 (inactive).

Turning to `COCCCNC(=O)Cn1cc2c(n1)CCC(C)C2` (centres undefined), in experiment [1], the cell count was found to be 767. In addition, the inhibition in experiment [1] is -6.1% (inactive); in experiment [3], -27.6% (inactive); in experiment [7], 4.22% (inactive); in experiment [8], 12.1% (inactive). For the same compound, the inhibition of aggregation in experiment [2] is -6% (inactive). Moreover, the nuclei count in experiment [2] was 104%; in experiment [3], 121%. The fluorescence slope in experiment [4] was -0.652 (inactive). Further, the NADPH fluorescence slope in experiment [5] is 2.7e-06 (inactive). Besides, the slope in experiment [6] was 0.00615 (inactive).

With `O=C(NCC1CCCO1)c1cccc(N2CCCC2=O)c1` (centres undefined), in experiment [1], the cell count came out at 458. Also, the inhibition in experiment [1] is -18.6% (inactive); in experiment [3], -32.7% (inactive); in experiment [7], 10.8% (inactive); in experiment [8], 4.03% (inactive). In addition, in experiment [2], the inhibition of aggregation is -1.3% (inactive). The nuclei count in experiment [2] stood at 88.8%; in experiment [3], 115%. Also, the fluorescence slope in experiment [4] is -0.376 (inactive). Further, in experiment [5], the NADPH fluorescence slope was 2.3e-06 (inactive). For the same compound, the slope in experiment [6] is 0.0057 (inactive).
